Experimental data: PubChem BioAssay AID1159580 (chemical genetic matrix, 2015)
The whole screen tested about 5,500 compounds, of which about 2,000 (36%) were called active. About 18% were inconclusive and are not listed. Rule as the data show it: active = normalized growth mostly below about 0.91 (no sharp cut-off); inconclusive = no clear call, values can overlap the other calls; inactive = mostly above about 0.92. Some of the results follow.

Assay: chemical genetic growth profiling, strain panel (AID 1159580);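 also: tested at 20 µM; growth read once vehicle control cultures reached saturation at 30 °C; 1 = growth at the plate median or of vehicle wells; lower values mean less growth of the strain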
Details: S. cerevisiae deletion strains, growth OD

Measured: normalized growth

Cc1nn(-c2ccccc2)nc1C(=O)NC(=O)N1CCCC1
inactive: locus YAL013W, strain DEP1, hits give low values 0.992 | locus YBR229C, strain ROT2, hits give low values 0.983 | locus YDL101C, strain DUN1, hits give low values 0.949 | locus YDL134C, strain PPH21, hits give low values 1.01 | locus YDR150W, strain NUM1, hits give low values 0.871 | locus YEL061C, strain CIN8, hits give low values 1.02 | locus YGR078C, strain PAC10, hits give low values 0.964 | locus YHR030C, strain SLT2, hits give low values 0.94 | locus YHR087W, strain rtc3, hits give low values 1.03 | locus YJR043C, strain POL32, hits give low values 0.977 | locus YJR075W, strain HOC1, hits give low values 0.995 | locus YLR039C, strain RIC1, hits give low values 0.998 | locus YLR058C, strain SHM2 (second series), hits give low values 0.997 | locus YLR085C, strain ARP6, hits give low values 1.02 | locus YLR262C, strain YPT6, hits give low values 1.02 | locus YML094W, strain GIM5, hits give low values 1.02 | locus YMR219W, strain ESC1, hits give low values 0.997 | locus YMR263W, strain SAP30, hits give low values 0.987 | locus YMR307W, strain GAS1, hits give low values 0.927 | locus YNL128W, strain TEP1, hits give low values 0.991 | locus YNL153C, strain GIM3, hits give low values 0.986 | locus YNL298W, strain CLA4 (second series), hits give low values 1.01 | locus YNL322C, strain KRE1, hits give low values 0.995 | locus YNR030W, strain Alg12, hits give low values 1 | locus YOL006C, strain TOP1, hits give low values 0.955 | locus YPL055C, strain LGE1, hits give low values 1 | locus YPL241C, strain CIN2, hits give low values 0.965 | locus YPR135W, strain CTF4, hits give low values 0.949
